In the library only some 11% were active in any assay of this set; here they are far more common.
G9a inh: blocks human histone lysine methyltransferase G9a. Potency, µM (top dose mostly 102 µM), for inactives: at the highest dose activity, negative = inhibition, most hits filed as inhibitors. hit rate 8.8% among 350,000. Q96KQ7. AID 504332. G9a H3K9 monomethylation, AlphaScreen, 2 h; also: potency is read from the fitted curve at half-maximal effect; nearly all actives have a fitted effect of over 75% in size
Target sequence (Q96KQ7 913-1193 limits assumed): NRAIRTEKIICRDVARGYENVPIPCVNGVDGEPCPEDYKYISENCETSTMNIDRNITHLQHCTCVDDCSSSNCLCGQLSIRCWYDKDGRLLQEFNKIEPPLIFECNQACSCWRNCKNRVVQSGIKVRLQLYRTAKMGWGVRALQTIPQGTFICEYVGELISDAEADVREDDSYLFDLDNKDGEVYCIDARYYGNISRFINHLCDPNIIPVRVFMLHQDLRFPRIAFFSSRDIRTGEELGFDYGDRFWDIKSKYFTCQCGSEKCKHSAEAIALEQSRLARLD
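Signal arises when biotinylated H3K9 peptide, once monomethylated, bridges streptavidin donor and antibody-captured acceptor beads. Enzyme at 20 nM was preincubated 15 min with test compounds; peptide 500 nM and SAM 20 uM then reacted for 2 h.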
Sfp inh: blocks B. subtilis Sfp PPTase activity; Q9F4F7; Biochemical Sfp PPTase activity, qHTS; Potency, µM, inactives show largest response in the series, negative = inhibition, most hits filed as inhibitors; hit rate 3.5% among 310,000;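 also: the enzyme is Sfp with the accession as filed and its product quenches rhodamine fluorescence; potency is read from the fitted curve at half-maximal effect; 0% = enzyme reaction without inhibitor and -100% = no enzyme wells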
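Fluorescence-quenching assay with 15 nM Sfp, 5 uM rhodamine-CoA and 12.5 uM BHQ-2-labelled ybbR peptide in pH 7.6 Hepes/MgCl2 buffer. Enzyme was pre-incubated with compound for 15 min at room temperature. Rate was taken from the 30-min fluorescence change (525/598 nm).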
Tau fibril ThT: tau fibrillization inhibition (ThT binding); P10636; recombinant tau K18 P301L, heparin-induced fibrillization, ThT fluorescence; AID 1460; Potency, µM (top dose mostly 57.4 µM), for the others: at the highest dose activity, negative = inhibition, actives largely listed as inhibitors; hit rate 2.1% among 270,000; also: potency is read from the fitted curve at half-maximal effect; nearly all actives have a fitted effect of over 55% in size
Target sequence (P10636 561-689 P618L limits assumed): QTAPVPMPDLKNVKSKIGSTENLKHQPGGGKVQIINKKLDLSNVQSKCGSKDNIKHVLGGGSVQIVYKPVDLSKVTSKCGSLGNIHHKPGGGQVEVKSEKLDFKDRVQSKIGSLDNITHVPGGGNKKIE
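K18 P301L tau (15 uM + 0.24 uM Alexa 594-tagged), heparin 20 uM, NaOAc pH 7, 6 h 37 C; ThT 30 uM, 1 h RT, ex 450/em 510 nm.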
Tau fluor cs: counter-screen for tau fibril formation inhibitors; tau K18 P301L (four-repeat tau fragment) Alexa594 fluorescence, heparin fibrillization; Potency, µM (doses to about 57.7 µM), for the others: top-dose activity change, negative = decrease; hit rate 0.93% among 280,000; also: potency is read from the fitted curve at half-maximal effect; nearly all actives have a fitted effect of over 55% in size
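Human K18 P301L tau (15 uM unlabeled plus 0.24 uM Alexa 594-labeled, final) in 100 mM sodium acetate pH 7 was mixed with compound and 20 uM heparin and incubated 6 hr at 37 C.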
FBPA coupling cs: counter-screen for Giardia aldolase inhibitors: coupling enzyme system | activity change, negative = inhibition, % at 58.2 µM, hits read low | AID 2472 | coupling enzyme system counterscreen, AmpLite Red fluorescence | hit rate 0.67% among 290,000; in the data active = activity change below about -30%
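Counterscreen lacking aldolase: glyceraldehyde-3-phosphate coupling-enzyme reagent preincubated 10 min at RT with compound (at 57.5 uM final), then substrate/coupling system with AmpLite Red added; fluorescence read at 525/598 nm after 20 min RT.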
Tau fibril FP: blocks human tau fibril formation measured by polarization | Potency, µM (doses to about 57.7 µM), for inactives: at the top dose activity, negative = inhibition, actives largely listed as inhibitors | K18 P301L tau heparin fibrillization, Alexa594 FP, 6 h | hit rate 0.39% among 280,000 | AID 1468 | P10636; also: potency is read from the fitted curve at half-maximal effect; nearly all actives have a fitted effect of over 55% in size
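FP of Alexa 594-tau after heparin (20 uM) induction. Substrate: human K18 P301L, 15 uM unlabeled, 0.24 uM labeled. Buffer 100 mM sodium acetate pH 7. 6 hr, 37 C.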
An asterisk follows results filed as active; [ ] = dose if it differs, or a comment. Unless noted, calls follow the shape of the dose curve; as a rule, active = well fitted curve in the direction sought with a large enough effect; inconclusive = small, poorly fitted or top-dose-only effect, or another doubt; inactive = no such curve, though single readings can be large; an effect the other way counts as inactive or inconclusive. Unless noted, % is scaled to controls: 0 for no effect and ±100 for the full control effect.

COc1ccccc1NC(=O)c1cc(-c2ccc(C)o2)nc2ccccc12 was read as G9a inh 40µM*, Sfp inh -5% and FBPA coupling cs 0.
CCCCCNc1nc2sc3c(c2c(=O)n1-c1cccc(Cl)c1)CCN(C)C3 was read as G9a inh 50µM*, Sfp inh 1%, Tau fibril ThT -15%, Tau fluor cs -21%, FBPA coupling cs -1 and Tau fibril FP -5%.
`Cc1cc2oc(=O)cc(CN3CCN(Cc4ccccc4)CC3)c2cc1Cl` gave G9a inh -20%[59 µM], Sfp inh -8%, Tau fibril ThT -10%, Tau fluor cs -8%, FBPA coupling cs -5 and Tau fibril FP 4%.
Screening CCCCc1ccc(-c2nc(NC(=O)C3C4CCC(O4)C3C(=O)O)sc2C)cc1 (stereo not given) returned G9a inh 50µM*, Sfp inh 1%, Tau fibril ThT inconclusive, Tau fluor cs -9%, FBPA coupling cs 2 and Tau fibril FP 4%.
`CSc1ccc(C(=O)C2CCCN(C(=O)c3ccc4c(c3)no[n+]4[O-])C2)cc1` (stereo not given) gave G9a inh 9%, Sfp inh 3%, Tau fibril ThT 28µM*, Tau fluor cs inconclusive, FBPA coupling cs -1 and Tau fibril FP inconclusive.
`CC(=O)N1CCc2ccc(S(=O)(=O)N3CCN(C)CC3)cc21` gave G9a inh 19%[59 µM], Sfp inh 5%, Tau fibril ThT 4%, Tau fluor cs 4%, FBPA coupling cs 3 and Tau fibril FP 2%.
Cc1ccc(N(CC2CO2)S(=O)(=O)c2ccc([N+](=O)[O-])cc2)cc1 (stereo not given) was read as G9a inh inconclusive, Sfp inh 9% and FBPA coupling cs 4.
For CC(=O)c1ccc(NC(=S)Nc2ccc3cn[nH]c3c2)cc1 the results were G9a inh 45µM*, Sfp inh 32µM*, Tau fibril ThT 16µM*, Tau fluor cs inconclusive, FBPA coupling cs -5 and Tau fibril FP inconclusive.
Screening CNc1sc(C(=O)c2ccccc2F)c(N)c1-c1nc2ccccc2s1 returned G9a inh inconclusive, Sfp inh -30%, Tau fibril ThT 7.9µM*, Tau fluor cs 11µM*[quencher], FBPA coupling cs -4 and Tau fibril FP 3%.
CNc1cc2c(Nc3cccc(Br)c3)ncnc2cn1 was read as Sfp inh -1% and FBPA coupling cs -50*.
`CCOC(=O)C1(Cc2cccc(F)c2)CCN(Cc2nc(CC)[nH]c2C)CC1` gave G9a inh 40µM*, Sfp inh 2%, Tau fibril ThT inconclusive, Tau fluor cs -25%, FBPA coupling cs 2 and Tau fibril FP 16%.
COc1ccc(-c2nnc(C3CCN(S(=O)(=O)c4ccc(C)c(C)c4)CC3)o2)cc1 was read as G9a inh -12%[59 µM], Tau fibril ThT -7%, Tau fluor cs -15% and Tau fibril FP 4%.
For N#Cc1ccc(CSc2nnc(NC(=O)c3ccc4ncsc4c3)s2)cc1 the results were Sfp inh 45µM*, Tau fibril ThT -6%, Tau fluor cs 6%, FBPA coupling cs 9 and Tau fibril FP 1%.
`CN1/C(=C\C(=O)Nc2ccc(F)cc2)C(C)(C)c2ccccc21` gave G9a inh 45µM*, Sfp inh 0%, Tau fibril ThT inconclusive, Tau fluor cs 10µM*[quencher], FBPA coupling cs -16 and Tau fibril FP 10%.
Cc1ccc(-n2nc(C)c(C(=O)NCCCN3CCN(c4ccccc4F)CC3)c2-n2cccc2)cc1 was read as G9a inh -28%[59 µM], Tau fibril ThT -9%, Tau fluor cs 0% and Tau fibril FP -11%.
For COCCN(C(=O)CSc1nnc(C)n1Cc1ccccc1)c1c(N)n(Cc2ccccc2)c(=O)[nH]c1=O the results were G9a inh inconclusive, Sfp inh 6%, Tau fibril ThT -4%, Tau fluor cs -5%, FBPA coupling cs 5 and Tau fibril FP -2%.
Screening O=C(O)CC1=C(Nc2ccccc2)C(=O)N(c2ccccc2)C1c1ccc(F)cc1 (stereo not given) returned G9a inh 32µM*, Sfp inh 11%, Tau fibril ThT inconclusive, Tau fluor cs -4%, FBPA coupling cs 7 and Tau fibril FP -5%.
For COc1cc(NC(=O)c2cc3c(Cl)nc4ccccc4c3s2)cc(OC)c1OC the results were G9a inh inconclusive, Sfp inh 0%, Tau fibril ThT inconclusive, Tau fluor cs 8.9µM*[quencher], FBPA coupling cs 3 and Tau fibril FP 8%.
Screening CCOC(=O)C1CCN(C(=O)c2cc3ccc4cccnc4c3[nH]2)CC1 returned G9a inh -24%[59 µM], Tau fibril ThT -16%, Tau fluor cs -6% and Tau fibril FP 2%.
Screening CC(C)(C)C1CCc2c(sc(NC(=O)c3ccc(Cl)cc3)c2C(=O)NCc2ccco2)C1 (stereo not given) returned G9a inh 0%[59 µM], Tau fibril ThT 1%, Tau fluor cs -4% and Tau fibril FP -12%.
Screening COc1cc(C(=O)NC(=S)Nc2ccccc2N2CCCC2)cc(OC)c1OC returned G9a inh 40µM*, Sfp inh -27% and FBPA coupling cs -6.
For CCc1ccc2[nH]c(C(=O)Nc3ccc(Br)c(C)n3)cc2c1 the results were G9a inh 45µM*, Sfp inh 2% and FBPA coupling cs 2.
`CCOc1ccc(/C(O)=C2/C(=O)C(=O)N(CCOCCO)C2c2ccccn2)cc1` (stereo not given) gave G9a inh inconclusive, Sfp inh -3%, Tau fibril ThT -4%, Tau fluor cs 0%, FBPA coupling cs 4 and Tau fibril FP 4%.
Screening O=C(N/N=C\c1ccc(Oc2ccccc2)cc1)c1csnn1 returned G9a inh 0.89µM*, Sfp inh -83%, Tau fibril ThT inconclusive, Tau fluor cs -10%, FBPA coupling cs 3 and Tau fibril FP -10%.
Screening CCOC(=O)c1c(NC(=S)Nc2ccc(OC)cc2)sc2c1CCCCC2 returned G9a inh inconclusive, Sfp inh -3%, Tau fibril ThT -7%, Tau fluor cs -18%, FBPA coupling cs 0 and Tau fibril FP 1%.
Screening CCc1ccc(OCc2n[nH]c(=S)n2C(C)CCCC(C)C)cc1 (stereo not given) returned G9a inh 8%, Sfp inh 28%, Tau fibril ThT inconclusive, Tau fluor cs -28%, FBPA coupling cs -5 and Tau fibril FP 3%.
For COc1ccc(NS(=O)(=O)c2cccc(C(=O)N/N=C/c3cn(-c4ccccc4)nc3-c3ccccc3)c2)cc1 the results were G9a inh 3%[12.7 µM], Sfp inh 13%, Tau fibril ThT 1%, Tau fluor cs -22%, FBPA coupling cs -1 and Tau fibril FP inconclusive.

From PubChem BioAssay
